Assay outcomes (PubChem)
An excerpt weighted towards active compounds, which were near 1.1% of everything screened.
PrPC TRFRET: reduces human prion protein on the cell surface. P04156. cell surface PrPC, TR-FRET read-out. inhibition, % at 13.8 µM. actives 0.43% (n = 370,000); in the data active = inhibition above about 24%
CCHF vOTU inh: CCHFV vOTU protease inhibition; AID 651958; actives 0.55% (n = 370,000); inhibition, % at 11.5 µM; Pep-AMC fluorescence; in the data active = inhibition above about 30%
Y pestis TopoI: Y. pestis Topo-I inhibition via cleavage products; actives 0.064% (n = 360,000); activity, % at 10 µM; Y. pestis Topo-I cleavage product accumulation, plate reader; in the data active = activity above about 50%, passing the limit was not always enough
BH1578 lux ind: induces V. cholerae light production without autoinducers. actives 0.16% (n = 350,000). activation, % at 18.7 µM. V. cholerae BH1578 lux reporter, luminescence, 6 h; in the data active = activation mostly above about 9.7%, no sharp cut-off
PrPC confirm: confirmation of inhibitors of cell surface human prion protein | shares compounds with PrPC TRFRET | cell surface PrPC level, TR-FRET | inhibition, % at 13.8 µM | actives 65% (n = 1,500) | AID 743200; in the data active = inhibition above about 25%
LD9 cytotox: counter-screen for PrPc inhibitors: cytotoxicity in LD9 cells; shares compounds with PrPC TRFRET; luminescence viability; inhibition, % at 13.8 µM; actives 29% (n = 1,500); in the data active = inhibition above about 9.5%
Of the large screens only hits and unclear results are named; the others gave an inactive call (follow-up assays come after a bar, where shown).

CCc1cc2c(=O)c(-c3ccc4c(c3)OCCO4)coc2cc1OS(C)(=O)=O	PrPC TRFRET 36 | PrPC confirm 31 | LD9 cytotox inactive
COC(=O)[C@H](CC1(c2cn(S(=O)(=O)CC[Si](C)(C)C)c3ccccc23)C(=O)Nc2ccccc21)NC(=O)OC(C)(C)C (stereo partly drawn)	PrPC TRFRET 47 (no result: CCHF vOTU inh, Y pestis TopoI, BH1578 lux ind) | PrPC confirm 59 | LD9 cytotox inactive
CN1C(=O)C(C)(C)c2cc(S(=O)(=O)N3CCCC(C(=O)NCc4ccc(F)cc4)C3)ccc21 (stereo not drawn)	PrPC TRFRET 29 | PrPC confirm 40 | LD9 cytotox inactive
Nc1cc2ccncc2c2ccccc12	none
O=C(Nc1ccc2c(c1)OCCO2)c1ccc(Br)c(S(=O)(=O)N2CCOCC2)c1	none
O=c1c2ccccc2c(C=Nc2ccccc2O)c(O)n1-c1nccs1	none
CC(C)NC(=O)N(C)C[C@H]1OCCCC[C@@H](C)Oc2ccc(NC(=O)C3CCCCC3)cc2C(=O)N([C@H](C)CO)C[C@@H]1C	none
O=C(c1cccc(O)c1)N1CCN(C(=O)C2CC2)CC1	none
O=c1c2ccccc2oc2cc(NCCCN3CCOCC3)ccc12	none
O=C(c1ccc(Cl)c(S(=O)(=O)N2CCCCCC2)c1)N1CCN(c2ccccn2)CC1	none
NC(=O)CSc1nc2sc3c(c2c2ncnn12)CCCC3	PrPC TRFRET 47.2 | PrPC confirm 47.4 | LD9 cytotox inactive
CCOc1ccc(NC(=O)C2CCCN(S(=O)(=O)c3ccc4c(c3)C(C)(C)C(=O)N4C)C2)cc1 (stereo not drawn)	PrPC TRFRET 39 | PrPC confirm 33 | LD9 cytotox inactive
S=C(Nc1ccccc1)Nc1ccc(Br)cc1	PrPC TRFRET 25 | PrPC confirm inactive | LD9 cytotox inactive
Cc1nn(CC(=O)N(C)C)c(=O)c2ccccc12	none
NS(=O)(=O)c1ccc(NC(=O)CSc2nc3ccccc3c(=O)n2-c2ccc(Br)cc2)cc1	PrPC TRFRET 34 (no result: Y pestis TopoI, BH1578 lux ind) | PrPC confirm inactive | LD9 cytotox inactive
O=C(O)CSc1ncnc2sc3c(c12)CCC3	PrPC TRFRET 46.6 | PrPC confirm 50.4 | LD9 cytotox inactive
Cc1[nH]c2ccc(Br)cc2c(=O)c1CN1CCOCC1	none
Cc1cccc(NC(=S)NCc2ccc3c(c2)cc(C)n3C)c1C	PrPC TRFRET 27.9 | PrPC confirm inactive | LD9 cytotox inactive
Cc1ccc(OCc2cc(C(=O)NC(C)Cc3cccc(C)n3)no2)cn1 (stereo not drawn)	none
NS(=O)(=O)c1ccc(NC(=O)CSc2ccc3ccccc3n2)cc1	PrPC TRFRET 36 | PrPC confirm 43 | LD9 cytotox inactive
O=C(N/N=C/c1ccc(O)cc1O)/C(=C/c1ccccc1)CCO	PrPC TRFRET 30 | PrPC confirm 32 | LD9 cytotox 17
CCOc1ccc(NC(=O)CCSc2ccc(C)cc2)cc1	none
O=C(O)c1cccc(NS(=O)(=O)c2ccc3c(c2)C(=O)c2ccccc2C3=O)c1	none
COc1cc(NC2c3ccccc3C(=O)N2Cc2ccccc2Cl)cc(OC)c1 (stereo not drawn)	none
CC(=O)N1CCN(c2ccc(NC(=O)c3ccc(Cl)c([N+](=O)[O-])c3)cc2)CC1	none
CC(=O)Nc1sc2c(c1-c1nc3ccccc3s1)CN(C(C)C)CC2	PrPC TRFRET 38 | PrPC confirm inactive | LD9 cytotox 26
Brc1c(CSc2nc3ccccc3o2)nc2ncccn12	PrPC TRFRET 49 | PrPC confirm 47 | LD9 cytotox inactive
CC(C)Nc1ccc(Nc2ccnc3cc4ccccc4cc23)cc1	none
COc1ccc(-n2c(-c3ccc(Cl)cc3)c[n+]3c2CCc2ccccc2-3)cc1	none
Clc1cccc(CNc2nc(-c3ccccn3)nnc2-c2ccccc2)c1	PrPC TRFRET 29 (no result: CCHF vOTU inh, Y pestis TopoI, BH1578 lux ind) | PrPC confirm 37 | LD9 cytotox 43
CCn1ncc(CN2CCCC(C(=O)Nc3cccc(-c4cc5ccccc5[nH]4)c3)C2)c1C (stereo not drawn)	none
COc1cccc(C(=O)/C=C/c2ccc(N3CCCCC3)c([N+](=O)[O-])c2)c1	none
CCc1cc(C(=O)O)c(NC(=O)/C=C/c2ccc(OC)cc2)s1	none
C=CCNC(=O)c1onc(CSc2ccc(OC)cc2)c1C(=O)O	PrPC TRFRET 37 | PrPC confirm inactive | LD9 cytotox inactive
CC1OC(=O)c2cc3ccccc3nc21 (stereo not drawn)	none
CCN(c1ccccc1)S(=O)(=O)c1cc(NC(=O)CSc2n[nH]c(=O)[nH]c2=O)ccc1Cl	none
Cc1cc(C)c(S(=O)(=O)Nc2ccc(N3CCOCC3)cc2)c(C)c1	none
CCCCn1c(NC(=O)c2ccc(Br)o2)c(C(=O)OCC)c2nc3ccccc3nc21	none
COc1ccc(NC(=O)C(C)NS(=O)(=O)c2ccccc2)cc1Cl (stereo not drawn)	none
N#C/C(=C(/O)COC(=O)CSc1ccc(Cl)cc1)c1nc2ccccc2[nH]1	PrPC TRFRET 26.9 | PrPC confirm 35.7 | LD9 cytotox 62.6
COc1ccc(S(=O)(=O)N2CCCCC2)cc1NC(=O)c1ccc(C)cc1	none
CCC(Sc1ncnc2sc(C)c(C)c12)C(=O)OC (stereo not drawn)	PrPC TRFRET 80 | PrPC confirm 106 | LD9 cytotox inactive
c1ccc(CCNc2ccnc3cc4ccccc4cc23)cc1	PrPC TRFRET 80 | PrPC confirm inactive | LD9 cytotox 80
Cc1sc2ncnc(SCC(=O)Nc3ncccc3O)c2c1C	PrPC TRFRET 27 | PrPC confirm 32 | LD9 cytotox inactive
COc1cccc2sc3cc(NCCCN4CCOCC4)ccc3c(=O)c12	PrPC TRFRET 72 | PrPC confirm 95 | LD9 cytotox inactive
CNC(=O)COc1ccccc1C(=O)Nc1ccc2c(c1)oc1ccccc12	PrPC TRFRET 31 | PrPC confirm 32 | LD9 cytotox inactive
COc1ccc(NC(=O)c2c(N)no[n+]2[O-])cc1	PrPC TRFRET 26 | PrPC confirm 25 | LD9 cytotox inactive
CCCCOc1ccc(Br)cc1CSC(=N)N	PrPC TRFRET 24.7 | PrPC confirm inactive | LD9 cytotox 20.9
O=C(O)CSc1ncnc2sc3c(c12)CCCC3	PrPC TRFRET 29.6 | PrPC confirm 53.3 | LD9 cytotox inactive
CO/N=C/Cc1c([N+](=O)[O-])c(C)nn1C	none
Cc1ccccc1NC1=NCC(c2ccc([N+](=O)[O-])cc2)S1 (stereo not drawn)	PrPC TRFRET 45.7 | PrPC confirm 44.1 | LD9 cytotox inactive
CN(c1ccc(Cl)cc1)c1cc(=O)n(C)c2ccccc12	PrPC TRFRET 24.6 | PrPC confirm inactive | LD9 cytotox inactive
CC1=NN(C(=O)c2ccoc2C)C(O)(C(F)(F)F)C1 (stereo not drawn)	none
N#Cc1ccc(NC(=O)CCc2nc3ccccc3s2)cc1	none
Cc1ccc(-n2nc3c(SCCN4CCOCC4)nnc(C)c3c2C)cc1	PrPC TRFRET 33 | PrPC confirm 56 | LD9 cytotox inactive
Cc1cc(C(=O)O[C@H]2[C@H](Cc3ccccc3)NS(=O)(=O)[C@H]3C[C@@H]4C=C[C@]23O4)ccc1[N+](=O)[O-]	none
CC1(C)CC(CCC(=O)Nc2ccc(S(N)(=O)=O)cc2)C(=O)O1 (stereo not drawn)	none
COc1cc(/C=N/NC(=O)/C(=C/c2ccccc2)CCO)ccc1O	none
Cc1c([N+](=O)[O-])c(C/C=N/O)nn1C	PrPC TRFRET 33 | PrPC confirm inactive | LD9 cytotox inactive
